Inconclusive results are not listed. Active and inactive are the calls of the source. Calls come from the whole dose curve; as a rule, active = well fitted curve in the direction sought with a large enough effect; inconclusive = small, poorly fitted or top-dose-only effect, or another doubt; inactive = no such curve, though single readings can be large; an effect the other way counts as inactive or inconclusive.
Assays:
C33A = experiment: Primary qHTS to identify gynecologic anti-cancer compounds using libraries of approved drugs and bioactive compounds (AID 1345084); settings: Gynecologic cancer cell panel viability, ATPlite luminescence, 48 h; series mostly up to 57.5 µM; note: nearly all actives have a fitted effect of over 55% in size
In short: (§1)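 ATP-based viability (ATPlite), 1,000 cells/well, 16 h pre-incubation, 48 h compound at 37 C, 5% CO2, 15 min RT before read.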

CAOV3 = experiment: as above; settings: Gynecologic cancer cell panel viability, ATPlite luminescence, 48 h; series mostly up to 57.5 µM
In short: as §1

CASKI = experiment: as above; settings: Gynecologic cancer cell panel viability, ATPlite luminescence, 48 h; series mostly up to 57.5 µM
In short: as §1

Es-2 = experiment: as above; settings: Gynecologic cancer cell panel viability, ATPlite luminescence, 48 h; series mostly up to 57.5 µM
In short: as §1

HeLa = experiment: as above; settings: Gynecologic cancer cell panel viability, ATPlite luminescence, 48 h; series mostly up to 57.5 µM
In short: as §1

Hek293T = experiment: as above; settings: Gynecologic cancer cell panel viability, ATPlite luminescence, 48 h, control line for the selectivity index; series mostly up to 57.5 µM
In short: as §1

JEG-3 = experiment: as above; settings: Gynecologic cancer cell panel viability, ATPlite luminescence, 48 h; series mostly up to 57.5 µM
In short: as §1

OV90 = experiment: as above; settings: Gynecologic cancer cell panel viability, ATPlite luminescence, 48 h; series mostly up to 57.5 µM
In short: as §1

PA-1 = experiment: as above; settings: Gynecologic cancer cell panel viability, ATPlite luminescence, 48 h; series mostly up to 57.5 µM
In short: as §1

SKOV3 = experiment: as above; settings: Gynecologic cancer cell panel viability, ATPlite luminescence, 48 h; series mostly up to 57.5 µM
In short: as §1

Tov-21-G = experiment: as above; settings: Gynecologic cancer cell panel viability, ATPlite luminescence, 48 h; series mostly up to 57.5 µM
In short: as §1

Tov112D = experiment: as above; settings: Gynecologic cancer cell panel viability, ATPlite luminescence, 48 h; series mostly up to 57.5 µM
In short: as §1

[1] = Drug repurposing screens with cells derived from glioblastoma tumor samples (AID 1345199); settings: GBM patient neurospheres viability, ATP luminescence, 48 h; note: nearly all actives have a fitted effect of over 40% in size
In short: (§2)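 Primary testing used CD133+ neurospheres from four GBM patients, seven concentrations, 48 h exposure and ATP-based viability; confirmation added three slower-growing patient lines.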

astro = experiment: as above; settings: viability, ATP luminescence, 48 h; series mostly up to 45.9 µM
In short: as §2
% is set by controls: 0 for no effect and ±100 for the full control effect.

C=C[C@H]1[C@H](O[C@@H]2O[C@H](CO[C@@H]3OC[C@](O)(CO)[C@H]3O)[C@@H](O)[C@H](O)[C@H]2O)OC=C2C(=O)OCC[C@H]21
inactive: Potency (C33A) | Potency (CAOV3) | Potency (CASKI) | Potency (Es-2) | Potency (HeLa) | Potency (Hek293T) | Potency (JEG-3) | Potency (OV90) | Potency (PA-1) | Potency (SKOV3) | Potency (Tov-21-G) | Potency (Tov112D)

CC1(C)O[C@@]2(C)CC[C@@H]1C[C@@H]2OC1OC(CO)C(O)C(O)C1O (stereo partly specified)
inactive: Potency (C33A) | Potency (CAOV3) | Potency (CASKI) | Potency (Es-2) | Potency (HeLa) | Potency (Hek293T) | Potency (JEG-3) | Potency (OV90) | Potency (PA-1) | Potency (SKOV3) | Potency (Tov-21-G) | Potency (Tov112D)

COC(=O)[C@@]1(C)CC[C@]2(C(=O)O[C@@H]3O[C@H](CO)[C@@H](O)[C@H](O)[C@H]3O)CC[C@]3(C)C(=CCC4[C@@]5(C)CC[C@H](O[C@@H]6O[C@H](C(=O)O)[C@@H](O)[C@H](O)[C@H]6O)C(C)(C)C5CC[C@]43C)[C@@H]2C1 (stereo partly specified)
inactive: activity change, negative = cytotoxicity (C33A) -14.8% [at 11.6 µM] | activity change, negative = cytotoxicity (CAOV3) -1.21% [at 11.6 µM] | activity change, negative = cytotoxicity (CASKI) -4.58% [at 11.6 µM] | activity change, negative = cytotoxicity (Es-2) -0.312% [at 11.6 µM] | activity change, negative = cytotoxicity (HeLa) -10.5% [at 11.6 µM] | activity change, negative = cytotoxicity (Hek293T) -3.38% [at 11.6 µM] | activity change, negative = cytotoxicity (JEG-3) -1.5% [at 11.6 µM] | activity change, negative = cytotoxicity (OV90) -2.61% [at 11.6 µM] | activity change, negative = cytotoxicity (PA-1) -17.6% [at 11.6 µM] | activity change, negative = cytotoxicity (SKOV3) -12.6% [at 11.6 µM] | activity change, negative = cytotoxicity (Tov-21-G) 1.4% [at 11.6 µM] | activity change, negative = cytotoxicity (Tov112D) -8.48% [at 11.6 µM]

C[C@@]12C[C@]3(O)O[C@H](O1)[C@]1(COC(=O)c4ccccc4)[C@H]3C[C@@]12O[C@@H]1O[C@H](COC(=O)c2ccccc2)[C@@H](O)[C@H](O)[C@H]1O
inactive: Potency (C33A) | Potency (CAOV3) | Potency (CASKI) | Potency (Es-2) | Potency (HeLa) | Potency (Hek293T) | Potency (JEG-3) | Potency (OV90) | Potency (PA-1) | Potency (SKOV3) | Potency (Tov-21-G) | Potency (Tov112D)

C/C(=C/CCC(CO)C1CCC2(C)C3CCC4C(C)(C)C(OC5OC(CO)C(O)C(O)C5O)CC(O)C45CC35CCC12C)COC1OC(CO)C(O)C(O)C1O (stereo unspecified)
inactive: Potency (C33A) | Potency (CAOV3) | Potency (CASKI) | Potency (Es-2) | Potency (HeLa) | Potency (Hek293T) | Potency (JEG-3) | Potency (OV90) | Potency (PA-1) | Potency (SKOV3) | Potency (Tov-21-G) | Potency (Tov112D)

CC12CCC3c4ccc(O)cc4CCC3C1CCC2OC1OC(C(=O)O)C(O)C(O)C1O (stereo unspecified)
inactive: Potency (C33A) | Potency (CAOV3) | Potency (CASKI) | Potency (Es-2) | Potency (HeLa) | Potency (Hek293T) | Potency (JEG-3) | Potency (OV90) | Potency (PA-1) | Potency (SKOV3) | Potency (Tov-21-G) | Potency (Tov112D)

COc1cc([C@H]2OC[C@]3(OC(C)=O)[C@@H](c4ccc(O[C@@H]5O[C@H](CO)[C@@H](O)[C@H](O)[C@H]5O)c(OC)c4)OC[C@H]23)ccc1O
inactive: Potency (C33A) | Potency (CAOV3) | Potency (CASKI) | Potency (Es-2) | Potency (HeLa) | Potency (Hek293T) | Potency (JEG-3) | Potency (OV90) | Potency (PA-1) | Potency (SKOV3) | Potency (Tov-21-G) | Potency (Tov112D)

O=C(/C=C/c1ccc(O)cc1)OCC1=CC2OC(=O)C3=CO[C@@H](O[C@@H]4O[C@H](CO)[C@@H](O)[C@H](O)[C@H]4O)[C@H]1[C@@H]32 (stereo partly specified)
inactive: Potency (C33A) | Potency (CAOV3) | Potency (CASKI) | Potency (Es-2) | Potency (HeLa) | Potency (Hek293T) | Potency (JEG-3) | Potency (OV90) | Potency (PA-1) | Potency (SKOV3) | Potency (Tov-21-G) | Potency (Tov112D)

CC1(C)CC[C@]2(C(=O)O)CC[C@]3(C)C(=CCC4[C@@]5(C)C[C@@H](O)[C@H](O)C(C)(C)C5CC[C@]43C)[C@@H]2[C@@H]1O (stereo partly specified)
inactive: Potency (C33A) | Potency (CAOV3) | Potency (CASKI) | Potency (Es-2) | Potency (HeLa) | Potency (Hek293T) | Potency (JEG-3) | Potency (OV90) | Potency (PA-1) | Potency (SKOV3) | Potency (Tov-21-G) | Potency (Tov112D)

OC[C@H]1O[C@@H](OCCc2ccc(O)cc2)[C@H](O)[C@@H](O)[C@@H]1O
inactive: Potency (C33A) | Potency (CAOV3) | Potency (CASKI) | Potency (Es-2) | Potency (HeLa) | Potency (Hek293T) | Potency (JEG-3) | Potency (OV90) | Potency (PA-1) | Potency (SKOV3) | Potency (Tov-21-G) | Potency (Tov112D) | activity, negative = cell killing ([1]; at 45.9 µM (top of the series), tumour line B) -17.4% | activity, negative = cell killing ([1]; at 45.9 µM (top of the series), tumour line D) 11.3% | activity, negative = cell killing ([1]; at 46 µM (top of the series), tumour line A) -5.89% | activity, negative = cell killing ([1]; at 46.1 µM (top of the series), tumour line C) 4.11% | Potency (astro)

COc1cc([C@H]2OC[C@@H]3[C@@H](c4ccc(O[C@@H]5O[C@H](CO)[C@@H](O)[C@H](O)[C@H]5O)c(OC)c4)OC[C@]23O)ccc1O
inactive: Potency (C33A) | Potency (CAOV3) | Potency (CASKI) | Potency (Es-2) | Potency (HeLa) | Potency (Hek293T) | Potency (JEG-3) | Potency (OV90) | Potency (PA-1) | Potency (SKOV3) | Potency (Tov-21-G) | Potency (Tov112D)

CC1(C)NC2N(C1=O)c1ccccc1C2(O)CC(C(=O)O)n1cnc2ccccc2c1=O (stereo unspecified)
inactive: Potency (C33A) | Potency (CAOV3) | Potency (CASKI) | Potency (Es-2) | Potency (HeLa) | Potency (Hek293T) | Potency (JEG-3) | Potency (OV90) | Potency (PA-1) | Potency (SKOV3) | Potency (Tov-21-G) | Potency (Tov112D)

CCn1cc(C2=NOC(C(=O)Nc3c(C)n(C)n(-c4ccccc4)c3=O)C2)c(C)n1 (stereo unspecified)
inactive: Potency (C33A) | Potency (CAOV3) | Potency (CASKI) | Potency (Es-2) | Potency (HeLa) | Potency (Hek293T) | Potency (JEG-3) | Potency (OV90) | Potency (PA-1) | Potency (SKOV3) | Potency (Tov-21-G) | Potency (Tov112D)
